According to PubChem BioAssay (Tox21):
Several values for one entry are separate records, joined by “and”; a condition that tells them apart may be missing. Equal values may be shown once. The source holds several records for some structures; these can differ, active in one and inactive in another. Activity calls are given as the source filed them. Unless noted, calls come from the whole dose curve; as a rule, active = well fitted curve in the direction sought with a large enough effect in the repeat runs; inconclusive = weak or mixed curves; inactive = no such curve, though single readings can be large; an effect the other way counts as inactive or inconclusive.

Tests used:
[1] = qHTS assay to identify small molecule antagonists of the thyroid receptor (TR) signaling pathway (AID 743065); note: nearly all actives have a fitted effect of over 55% in size; note: potency is the fitted concentration of half-maximal effect
How it was run: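 Antagonism measured as loss of luciferase signal in GH3 cells stably carrying a TRE-luciferase reporter, co-treated with compound and T3 (1 nM final) for 23.5 h at 37 C. Viability was read in the same well by CellTiter-Fluor.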

[2] = system: thyroid hormone receptor (rat, GH3 cells); test: qHTS assay to identify small molecule agonists of the thyroid receptor (TR) signaling pathway (AID 743066; calls by dose curve; note: potency is the fitted concentration of half-maximal effect)
[3] = qHTS assay to identify small molecule antagonists of the estrogen receptor alpha (ER-alpha) signaling pathway - cell viability counter screen (AID 743074; calls by dose curve;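 note: HEK293 cells carrying ER-alpha-UAS-bla reporter stimulated with 17beta-estradiol; nearly all actives have a fitted effect of over 45% in size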; note: potency is the fitted concentration of half-maximal effect)
[4] = qHTS assay to identify small molecule antagonists of the estrogen receptor alpha (ER-alpha) signaling pathway using the BG1 cell line - cell viability counter screen (AID 743081);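 note: compound given together with 17beta-estradiol as the ER stimulus; series mostly up to about 70 µM; nearly all actives have a fitted effect of over 45% in size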
Aromatase (Homo sapiens) = Aromatase (Homo sapiens) (UniProt P11511); test: qHTS assay to identify aromatase inhibitors (AID 743083); note: nearly all actives have a fitted effect of over 55% in size; note: potency is the fitted concentration of half-maximal effect
[5] = qHTS assay to identify aromatase inhibitors - cell viability counter screen (AID 743084);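 note: cells stimulated with testosterone during compound exposure; nearly all actives have a fitted effect of over 55% in size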
[6] = target: Aryl hydrocarbon receptor (Homo sapiens) (UniProt P35869); test: qHTS assay to identify small molecule that activate the aryl hydrocarbon receptor (AhR) signaling pathway (AID 743085); note: nearly all actives have a fitted effect of over 15% in size; note: potency is the fitted concentration of half-maximal effect;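 for activation: HG2L7.5c1 human HepG2 liver cells with stably integrated DRE-driven firefly reporter; series mostly up to about 70 µM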
How it was run: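 Measured in HG2L7.5c1 cells: CellTiter-Fluor signal (30 min incubation, 37C) for viability, then luciferase luminescence (30 min, room temperature). Compound contact time was 24 h at 37C, following a 5 h pre-incubation.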

[7] = qHTS assay to identify small molecule that activate the aryl hydrocarbon receptor (AhR) signaling pathway - cell viability counter screen (AID 743086); note: nearly all actives have a fitted effect of over 45% in size; note: potency is the fitted concentration of half-maximal effect
How it was run: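 Cytotoxicity counter screen: CellTiter-Fluor signal (30 min, 37 C) in 4000 HepG2 cells/well carrying the DRE-luciferase reporter, following 24 h compound exposure at 37 C.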

[8] = qHTS assay to identify small molecule antagonists of the peroxisome proliferator-activated receptor gamma (PPARg) signaling pathway - cell viability counter screen (AID 743194); note: nearly all actives have a fitted effect of over 55% in size
How it was run: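 Viability was measured as CellTiter-Glo luminescence in GeneBLAzer PPARg UAS-bla HEK293H cells. These cells had been exposed 17 h at 37 C to compounds together with rosiglitazone at 50 nM final, with the beta-lactamase readout taken in the same wells.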

[9] = qHTS assay for small molecule agonists of the antioxidant response element (ARE) signaling pathway (AID 743202; active = well fitted activation curve with a large enough effect in the signal ratio in the repeat runs, not every such curve was filed as active; inconclusive = weak or mixed curves, or effect the other way; inactive = no such curve, though single readings can be large or run the other way; the % refers to the signal ratio; note: potency is the fitted concentration of half-maximal effect)
How it was run: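 Quantitative high-throughput format in HepG2 cells bearing an integrated ARE-beta-lactamase reporter. Compound exposure lasted 16 h at 37 C, and fluorescence was read 2 h after adding LiveBLAzer B/G substrate at room temperature.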

[10] = qHTS assay for small molecule agonists of the antioxidant response element (ARE) signaling pathway - cell viability counter screen (AID 743203; calls by dose curve; note: nearly all actives have a fitted effect of over 55% in size)
How it was run: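 Following 16 hrs of compound treatment at 37C, HepG2 cells with an ARE-controlled beta-lactamase gene were lysed with CellTiter-Glo. Luminescence was read after 30 min at room temperature.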

[11] = qHTS assay for small molecule activators of the heat shock response signaling pathway - cell viability counter screen (AID 743209); note: nearly all actives have a fitted effect of over 50% in size
How it was run: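 Readout: CellTiter-Glo luminescence, 30 min at room temperature. System: HSE-bla HeLa cells, 1500/well, plated overnight. Treatment: compounds in DMSO, 5 h at 37 C.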

[12] = qHTS assay to identify small molecule agonists of the peroxisome proliferator-activated receptor delta (PPARd) signaling pathway - cell viability counter screen (AID 743211); note: nearly all actives have a fitted effect of over 55% in size
How it was run: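 Following 5 h plating at 37 C and 5% CO2, PPARd UAS-bla HEK293H cells took up test compounds for 17 h. Viability was quantified by luminescence 30 min after CellTiter-Glo addition at room temperature.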

[13] = target: Peroxisome proliferator-activated receptor gamma (Homo sapiens) (UniProt P37231); test: qHTS assay to identify small molecule agonists of the peroxisome proliferator-activated receptor gamma (PPARg) signaling pathway (AID 743094; active = well fitted activation curve with a large enough effect in the signal ratio in the repeat runs, not every such curve was filed as active; inconclusive = weak or mixed curves, or effect the other way; inactive = no such curve, though single readings can be large or run the other way; the % refers to the signal ratio)
How it was run: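 Compounds dissolved in DMSO were added to PPARg UAS-bla HEK293H cells for 17 h at 37C, and reporter expression was quantified by fluorescence intensity after 1 h with LiveBLAzer B/G FRET substrate.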

[14] = target: Peroxisome proliferator-activated receptor gamma (Homo sapiens) (UniProt P37231); test: qHTS assay to identify small molecule antagonists of the peroxisome proliferator-activated receptor gamma (PPARg) signaling pathway (AID 743191; calls by dose curve; note: series mostly up to about 63 µM; nearly all actives have a fitted effect of over 30% in size)
How it was run: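 Beta-lactamase reporter under UAS control in HEK293H PPARg-bla cells; compound treatment 17 h at 37C. Read-out: fluorescence intensity after 1 h room-temperature incubation with LiveBLAzer B/G FRET substrate.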

[15] = qHTS assay for small molecule activators of the heat shock response signaling pathway (AID 743210; active = well fitted activation curve with a large enough effect in the signal ratio in the repeat runs, with a control signal flat, not every such curve was filed as active; inconclusive = weak or mixed curves; the % refers to the signal ratio;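 note: HeLa cells with beta-lactamase reporter driven by heat shock elements; series mostly up to about 63 µM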)
How it was run: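 HeLa HSE-bla cells, overnight plating; cpd in DMSO 5 h, 37 C; LiveBLAzer B/G FRET substrate 2.5 h RT; fluorescence intensity read.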

[16] = target: Estrogen receptor (Homo sapiens) (UniProt P03372); test: qHTS assay to identify small molecule antagonists of the estrogen receptor alpha (ER-alpha) signaling pathway (AID 743069; active = well fitted curve in the direction sought with a large enough effect in the signal ratio in the repeat runs, not every such curve was filed as active; inconclusive = weak or mixed curves, or effect the other way; inactive = no such curve, though single readings can be large or run the other way; the % refers to the signal ratio)
How it was run: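 ER-alpha-UAS-bla GripTite HEK293 line; 2% charcoal-stripped FBS overnight; plated, 4 hr 37C/5% CO2; cpd in DMSO + 17beta-estradiol, 18 hr 37C; LiveBLAzer B/G FRET substrate 2 hr RT; fluorescence intensity.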

[17] = target: Estrogen receptor (Homo sapiens) (UniProt P03372); test: qHTS assay to identify small molecule agonists of the estrogen receptor alpha (ER-alpha) signaling pathway (AID 743075; calls by dose curve;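 note: HEK293 GripTite cells with ER-alpha and UAS-driven beta-lactamase reporter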; note: potency is the fitted concentration of half-maximal effect)
[18] = target: Estrogen receptor (Homo sapiens) (UniProt P03372); test: qHTS assay to identify small molecule agonists of the estrogen receptor alpha (ER-alpha) signaling pathway using the BG1 cell line (AID 743079); note: nearly all actives have a fitted effect of over 20% in size; note: potency is the fitted concentration of half-maximal effect
[19] = qHTS assay to identify small molecule antagonists of the estrogen receptor alpha (ER-alpha) signaling pathway using the BG1 cell line (AID 743080; calls by dose curve; note: nearly all actives have a fitted effect of over 25% in size; note: potency is the fitted concentration of half-maximal effect)
How it was run: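 Antagonist mode: compounds in DMSO were pinned onto BG1-Luc-4E2 cells alongside 17beta-estradiol agonist, incubated 21.5 h, and ERE-driven luciferase measured with ONE-Glo. Cytotoxicity was multiplexed using CellTiter-Fluor fluorescence.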

Measured: Potency

Aryl hydrocarbon receptor (Homo sapiens), sequence (P35869 whole entry, looked up): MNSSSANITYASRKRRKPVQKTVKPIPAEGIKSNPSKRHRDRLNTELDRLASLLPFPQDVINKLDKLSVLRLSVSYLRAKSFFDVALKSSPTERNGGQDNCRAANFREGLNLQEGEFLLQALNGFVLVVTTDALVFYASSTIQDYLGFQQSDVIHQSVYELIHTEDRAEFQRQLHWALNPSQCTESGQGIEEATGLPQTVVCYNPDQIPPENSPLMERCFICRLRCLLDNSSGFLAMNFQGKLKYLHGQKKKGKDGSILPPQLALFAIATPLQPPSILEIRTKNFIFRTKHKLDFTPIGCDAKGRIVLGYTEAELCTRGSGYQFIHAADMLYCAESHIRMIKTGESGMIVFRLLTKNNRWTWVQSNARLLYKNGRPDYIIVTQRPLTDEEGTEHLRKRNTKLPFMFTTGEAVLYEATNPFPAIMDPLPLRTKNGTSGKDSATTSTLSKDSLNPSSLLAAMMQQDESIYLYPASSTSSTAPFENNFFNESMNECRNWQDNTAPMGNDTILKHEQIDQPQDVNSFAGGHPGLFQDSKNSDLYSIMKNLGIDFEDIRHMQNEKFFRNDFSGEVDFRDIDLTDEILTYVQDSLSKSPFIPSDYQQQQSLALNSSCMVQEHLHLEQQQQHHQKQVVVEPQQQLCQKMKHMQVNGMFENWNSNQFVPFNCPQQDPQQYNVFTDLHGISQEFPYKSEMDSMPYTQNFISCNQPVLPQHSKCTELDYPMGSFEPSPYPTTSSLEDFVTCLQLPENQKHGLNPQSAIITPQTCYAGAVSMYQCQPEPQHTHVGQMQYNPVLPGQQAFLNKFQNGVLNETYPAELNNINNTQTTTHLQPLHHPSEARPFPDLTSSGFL
Peroxisome proliferator-activated receptor gamma (Homo sapiens), sequence (P37231 whole entry, looked up): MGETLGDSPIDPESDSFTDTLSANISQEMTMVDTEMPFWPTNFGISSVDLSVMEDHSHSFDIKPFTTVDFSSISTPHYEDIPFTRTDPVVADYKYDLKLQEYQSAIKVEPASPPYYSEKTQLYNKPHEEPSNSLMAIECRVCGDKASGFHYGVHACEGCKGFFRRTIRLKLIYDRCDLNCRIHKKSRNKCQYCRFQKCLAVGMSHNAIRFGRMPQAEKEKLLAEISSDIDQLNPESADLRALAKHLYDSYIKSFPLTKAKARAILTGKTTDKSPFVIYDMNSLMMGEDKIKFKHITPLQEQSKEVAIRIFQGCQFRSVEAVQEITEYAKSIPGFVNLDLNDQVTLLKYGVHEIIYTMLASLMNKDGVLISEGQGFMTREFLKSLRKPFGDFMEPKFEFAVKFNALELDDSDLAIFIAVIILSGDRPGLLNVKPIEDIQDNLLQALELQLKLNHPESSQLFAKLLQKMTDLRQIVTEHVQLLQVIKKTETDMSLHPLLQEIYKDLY
Estrogen receptor (Homo sapiens), sequence (P03372 whole entry, looked up): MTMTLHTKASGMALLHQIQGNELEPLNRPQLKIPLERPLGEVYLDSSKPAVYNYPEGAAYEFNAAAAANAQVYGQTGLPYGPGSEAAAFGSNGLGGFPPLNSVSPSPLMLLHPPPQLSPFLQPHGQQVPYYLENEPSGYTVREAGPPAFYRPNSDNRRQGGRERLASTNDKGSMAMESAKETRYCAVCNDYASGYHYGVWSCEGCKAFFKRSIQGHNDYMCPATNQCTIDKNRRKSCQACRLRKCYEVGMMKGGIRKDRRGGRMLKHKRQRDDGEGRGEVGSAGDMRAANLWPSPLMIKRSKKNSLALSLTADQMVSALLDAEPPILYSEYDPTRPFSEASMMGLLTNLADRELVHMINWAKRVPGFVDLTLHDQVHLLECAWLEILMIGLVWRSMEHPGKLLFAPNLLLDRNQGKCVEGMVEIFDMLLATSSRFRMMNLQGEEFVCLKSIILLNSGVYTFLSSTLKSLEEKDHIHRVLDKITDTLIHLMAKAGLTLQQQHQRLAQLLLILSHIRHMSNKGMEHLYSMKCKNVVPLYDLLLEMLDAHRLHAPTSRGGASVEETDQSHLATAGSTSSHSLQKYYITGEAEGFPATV
Aromatase (Homo sapiens), sequence (P11511 whole entry, looked up): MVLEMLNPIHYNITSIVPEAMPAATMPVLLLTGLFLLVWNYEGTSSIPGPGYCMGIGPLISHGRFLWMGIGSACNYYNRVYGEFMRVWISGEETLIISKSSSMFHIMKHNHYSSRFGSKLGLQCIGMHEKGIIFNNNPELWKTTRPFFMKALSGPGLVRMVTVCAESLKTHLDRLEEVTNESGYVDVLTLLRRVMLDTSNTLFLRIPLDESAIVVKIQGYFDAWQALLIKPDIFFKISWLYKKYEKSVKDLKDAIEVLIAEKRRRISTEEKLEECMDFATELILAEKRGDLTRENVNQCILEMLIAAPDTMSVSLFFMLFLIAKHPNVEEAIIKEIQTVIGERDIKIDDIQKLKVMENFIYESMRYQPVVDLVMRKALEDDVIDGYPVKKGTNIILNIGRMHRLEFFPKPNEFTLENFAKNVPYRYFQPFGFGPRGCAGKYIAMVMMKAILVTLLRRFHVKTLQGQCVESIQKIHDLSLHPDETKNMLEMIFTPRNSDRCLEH

COc1c(Cl)c(Cl)c(Cl)c(Cl)c1Cl
not listed: [13] | [14] | [15] | [16] | [17] | [18] | [19]
inactive: all other assays above

CC(=O)O[C@]1(C(C)=O)CC[C@H]2[C@@H]3C=C(Cl)C4=CC(=O)[C@@H]5C[C@@H]5[C@]4(C)[C@H]3CC[C@@]21C
active: [1] 24.3 µM and 54.5 µM | [9] 30.6 µM
inactive and 54.4 µM (active): Aromatase (Homo sapiens)
not listed: [8] | [14] | [15] | [16] | [17] | [18] | [19]
inactive: all other assays above

C[Si](C)(C)O[Si](C)(C)C
not listed: [12] | [16] | [17] | [18] | [19]
inactive: all other assays above

NNc1ccc(C(=O)O)cc1
not listed: [12] | [14] | [15] | [16] | [17] | [18] | [19]
inactive: all other assays above

CC(=O)c1ccccn1
not listed: [12] | [16] | [17] | [18] | [19]
inactive: all other assays above

c1cc(-c2ccncc2)ccn1
not listed: [9] | [12] | [14] | [19]
inactive: all other assays above

COc1ccc(C(=O)CC(=O)c2ccc(C(C)(C)C)cc2)cc1
active: [1] 29.8 µM
not listed: [14] | [15] | [16] | [17] | [18] | [19]
inactive: all other assays above

O=C(COc1ccc(Cl)cc1)N1CCN(Cc2ccc3c(c2)OCO3)CC1
active: [19] 61.1 µM | [9] 15.4 µM and 29.8 µM
inactive and 30.9 µM (active): [3]
not listed: [8] | [12] | [13] | [14] | [15] | [18]
inactive: all other assays above

Nc1ccccc1N
active: [1] 5.45 µM | [6] 27.9 µM and 19.8 µM | [7] 19.8 µM | [9] 0.788 µM
not listed: [4] | [14] | [16]
inactive: all other assays above

O=C(c1ccccc1)c1ccc(O)cc1O
inactive and 30.6 µM (active): [2]
active: [17] 19.9 µM [inconclusive] and 38.9 µM [inconclusive] | [18] 9.88 µM and 9.69 µM | [9] 30.6 µM
not listed: [3] | [14] | [19]
inactive: all other assays above

Nc1ncn([C@@H]2O[C@H](CO)[C@@H](O)[C@H]2O)c(=O)n1
active: [1] 7.5 µM and 9.69 µM | Aromatase (Homo sapiens) 13.3 µM and 8.63 µM | [7] 5.31 µM | [9] 1.54 µM and 2.66 µM
not listed: [5] | [13] | [14] | [16]
inactive: all other assays above

CCOC(=O)C(C#N)=C(c1ccccc1)c1ccccc1
not listed: [9] | [14] | [16] | [17] | [18] | [19]
inactive: all other assays above

CC(=O)C1(C)CC2=C(CCCC2(C)C)CC1C (stereo not drawn)
not listed: [16] | [17] | [18] | [19]
inactive: all other assays above
